T1: USP38, Q8NB14
T1 chain: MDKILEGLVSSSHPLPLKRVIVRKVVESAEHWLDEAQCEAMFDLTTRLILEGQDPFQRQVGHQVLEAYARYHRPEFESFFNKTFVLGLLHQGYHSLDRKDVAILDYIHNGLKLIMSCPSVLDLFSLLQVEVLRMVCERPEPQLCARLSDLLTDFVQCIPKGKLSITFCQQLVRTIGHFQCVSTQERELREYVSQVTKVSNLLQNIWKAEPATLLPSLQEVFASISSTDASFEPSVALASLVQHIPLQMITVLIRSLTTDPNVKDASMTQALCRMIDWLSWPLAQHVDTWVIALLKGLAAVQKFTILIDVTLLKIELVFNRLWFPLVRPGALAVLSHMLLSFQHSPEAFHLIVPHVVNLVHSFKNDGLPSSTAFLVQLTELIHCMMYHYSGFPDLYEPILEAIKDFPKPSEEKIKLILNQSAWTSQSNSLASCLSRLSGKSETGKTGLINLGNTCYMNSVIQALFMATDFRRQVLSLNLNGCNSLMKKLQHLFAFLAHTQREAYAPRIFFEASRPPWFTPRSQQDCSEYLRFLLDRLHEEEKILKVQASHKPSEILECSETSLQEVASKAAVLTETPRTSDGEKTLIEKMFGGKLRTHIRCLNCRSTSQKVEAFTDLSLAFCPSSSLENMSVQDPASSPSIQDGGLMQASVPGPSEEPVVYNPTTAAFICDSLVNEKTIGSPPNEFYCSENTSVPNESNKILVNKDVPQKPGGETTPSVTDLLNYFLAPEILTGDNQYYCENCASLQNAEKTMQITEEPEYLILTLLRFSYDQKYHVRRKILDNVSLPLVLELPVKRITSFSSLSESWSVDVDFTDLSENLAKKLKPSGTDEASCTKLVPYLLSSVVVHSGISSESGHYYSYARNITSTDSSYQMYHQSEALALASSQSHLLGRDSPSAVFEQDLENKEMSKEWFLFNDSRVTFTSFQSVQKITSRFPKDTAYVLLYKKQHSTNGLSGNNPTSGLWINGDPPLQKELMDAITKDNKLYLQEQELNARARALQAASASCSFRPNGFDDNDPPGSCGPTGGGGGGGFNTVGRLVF

B1: usp_38_diff_out_16_109_181 (protein)
chain: SAEEEAAREYAEAAVANFRALAADAEARLARLEARGASPEVLAAYRDLAATARAAAAALEAAIAAGEDLRAAADAQWDAVGAAAARAAEIRRAEVRRRSA
B2: usp_38_diff_out_15_91_164 (protein)
chain: MSSKTIATKGTRDYLKDAAAEAKELGLEETAKALEEAAALADQLLDLLEQLEKAEKEGADQAEIDKLRKEAKELDAKLNEKISELVPGLAELEQKRIERE
B3: usp_38_diff_out_15_91_161 (protein)
chain: LESKLQAAEGTADYAKEMKAEAEKLGLEEQAKKLQEVADAAKKLAELYKKLIKLEKEGAPKEEIEKVRKEAKKLEEELNKLISEAVPYMAEILLKKQEKE
B4: usp_38_diff_out_15_91_163 (protein)
chain: MSSRTIATEGTLKRLKEDAELARELGLEETAKKAEEAAKLAEELLKLLKEREKAIKAGAPKEEIEKLRKEAKKKEKELNEKLSELVPDWAELELKRIEKE
B5: usp_38_diff_out_16_109_167 (protein)
chain: SADEEAAKLLAEATIKELKALAKEAEERLKKLKAKGASEEVLAAEKKLADTAKKAAEEIEKALKKGENILETTNKKWDEVGAAAAEAAELRRAEARARSA
B6: usp_38_diff_out_16_109_169 (protein)
chain: SADEEADRLLAEAAIANFRALAEEARARLARLKARGASPAVLAAHQALADTAEAAAAEIEAALAAGENLRETTDRQWDAVGAAAAAASAALRAEARARSA
B7: usp_38_diff_out_16_109_172 (protein)
chain: SADAEADRLLAEAAIENLRALAEEARRELERLEAKGASEEVLAAYRALAETAEAAAATIEAALAAGKDIRATTDAQWDAVGAAAARASELREAEARARSA
B8: usp_38_diff_out_16_109_175 (protein)
chain: SAQAEADRAFAEAAIANFRSLAADARARLARLEARGASPEVLAAYADLAATATAAAAALEAALAAGEDLRAAANAAWDAVGAAAARAARLLQEEVRRRSA
B9: usp_38_diff_out_15_85_156 (protein)
chain: EAEKLKEEIERKIKEAEKLLKEAKKLLADPKAPLEEIRKVLDKAAEALGEAEKLARELRRKFPEEREYVKEVLKRLDKLVDELEKLAREAFEREADALLA
B10: usp_38_diff_out_16_109_170 (protein)
chain: SQDEEADRLLAEATIENLKALAEEAKERLKKLEAKGASAEVLKAYKDLAETAKKAAEEIKEALKKGENIRETTDKKWDEVGKAAAAASEARRAEARARSA
B11: usp_38_diff_out_16_109_183 (protein)
chain: SADEEAARLLAEASIKNFRNLAKEAQAALAKAQARGASADVLAALQDLADTAKAAAERIEKAIKEGKDLLAVTNAEWDAVGAAAARARELREAETRARSA
B12: usp_38_diff_out_15_85_155 (protein)
chain: EAEELKREIEREIEEARRLLEEARALLADPAAPLAAIREVLDRAAEALGRAEALARELRRRFPEYREFVKKALEELDRLTDELERLAREAFEREADALAA
B13: usp_38_diff_out_15_91_159 (protein)
chain: LESKLEAARGVAAWAEEMAARARELGLEEEAALFEEVAAAARELAELLEKIIKLKKEGADPKEIEAARKEAKAAEARLNELLSRAVPAAARVLLAEQERE
B14: usp_38_diff_out_16_109_173 (protein)
chain: SQQAEGDRLFAEAAAANFRSLAEDAEAALARAKERGASPEVLAALQDLADTAKAAADTIEKTIADGGDLRATTDAQWDAVGAAAARADAIRRAEARARSD
B15: usp_38_diff_out_15_91_160 (protein)
chain: LESKLQAAKGTADWAKEMREEAEELGLEEEAALLEEVRKLAEELAKLLEELIKLEKEGAPQEEIDKLRKEAKEKEKELNEAISKAVPAAARILLARQEKE
B16: usp_38_diff_out_16_109_165 (protein)
chain: SQDEEADRLLAEAAIANLKALAKEAKEELKKLKARGASPEVLAAYQKLADTAEAAAKAIEAALKAGKNLRETTDKQLDAVGAAAAAASALRRAEARERSA
B17: usp_38_diff_out_16_109_182 (protein)
chain: AAEEEAARLLAEASIANFEALAEEARAQLAKAQARGASPEVLAALQDLADTARAAAAAIRRALEAGEDLRAVTDAQWDAVGAAAARANRLREAETDARSA
B18: usp_38_diff_out_15_91_162 (protein)
chain: LESKLQAARGTADYAREMQERAEELGLEEEAALLQKVRDAAEELAKLYEELIALQKAGADQAEIDKVRKEAKKLLEELNKLISEAVPAAARILLKEQERE
B19: usp_38_diff_out_16_109_171 (protein)
chain: SADEEADRLLAEAAIRNLRALAEAAEAELEKLEARGASPEVLAAYRDLAELARRAAEEIERALEEGRDLRETTDREWDRVGAAAARAAELRRAEARRRSA
B20: usp_38_diff_out_16_109_166 (protein)
chain: SADEEADRLLAEAAIENFEKLAEEAKEELKKLKAKGASEEVLKAYEDLAKTAREAAEKIREALERGENLRETTREQWDKVGAKAAEASELRRAEARERSA
B21: usp_38_diff_out_16_109_176 (protein)
chain: SAQAEADRAFAEAVVANLRALAEDAEARLARLEARGASPAVLAAYRDLADTARAAAAALEEAIAAGEDLRAIANAQWDRVGAAAARAADLLRAEVDARSA
B22: usp_38_diff_out_16_109_179 (protein)
chain: SAQAEADRAFAEAAIANFEALAADAEAELARLKARGASPEVLAAYQALADTARAAAAALRAALAAGEDLRAATNAKWDEVGAKAAEAAELRRAEVRRRSA
B23: usp_38_diff_out_16_109_177 (protein)
chain: SAQEEADREYAEAVIKNLKELAKEAKERLKKLEEKGASEEVLKAYKELAETAKKAAERLEKALKAGEDLRKIADEEWDKVGAAAAKAAEILREEVRKKSE
B24: usp_38_diff_out_16_109_184 (protein)
chain: SADEEADRLLAEASIKNFRDLSKDARAEAERLKARGASQAVIDAYNELAKTAEAAAEEIEKALEAGEDLRAVTDAQWDKVGAAAKKANDLRRAEARARTA
B25: usp_38_diff_out_15_85_154 (protein)
chain: EAEELKREIEEEIRRAEELLAEAEALLADPAAPLEEIEAVLDEAARALGRAEALARELRRRFPEYREYVKEVLERLDELTDRLLALETEAFERRAEEDLA
B26: usp_38_diff_out_16_109_186 (protein)
chain: SEQAESDRLLAEAAIANFKALAADARAEAARLKAKGASQAVIDAYNALADTATAAAAALEAALAAGEDLRATLDAQWDAVGAAAAAARDLREAETAARSA
B27: usp_38_diff_out_16_109_178 (protein)
chain: SAEDEANVEYAKAVIENLEKLAEEAEAELKRLQARGASAEVLAAYQKLADLAKEAAERLKKALAEGKDLRAIADEEWDRVGAAAAEAAELRQQEVRARSA
B28: usp_38_diff_out_16_109_168 (protein)
chain: SADEEADRLLAEAAIANFRALAADAEAELKRLEARGASPAVLKAYADLAAKAKEAAATIEAALAKGENLRETTDAQWDAVGAAAARASELRRAEARERSA
B29: usp_38_diff_out_16_109_174 (protein)
chain: SAQEEADREYALAVIENLKKLAKEAEEELKKLKARGASEEVLKAYEELAKTAKEAAKALEEALKAGEDLRAIANEKWDEVGKKAAEAAELLREEVRRRSA
B30: usp_38_diff_out_15_85_157 (protein)
chain: AAEALKAEIQAKIAEAKALLAEAKALLADPAAPLAEIEAVLDAAARALGQAQALARQLRREFPEQAAFVKAANAELDALTDELTALARAAFERRAEADLA
B31: usp_38_diff_out_16_109_180 (protein)
chain: SAEAEADKAYAEAVIANLEALAKAAEAELKKLKARGASPEVLAAYQALRDTAKAAAATLKAALAAGEDLRAIADAQWDAVGAAAAAAAALRRAEVAARSA
B32: usp_38_diff_out_16_109_185 (protein)
chain: AAQREADRALAEAAIANFRALAAEARARAAALRARGAPQAVIDAYDDLAATADAAAAALEAALAAGEDLRAAVDREWDAVGAAAAAAEALRRAATAARSA

Target: T1, USP38, Q8NB14
Test: median log2 fold change of GCK-ALFA target abundance (FLAG IP / Myc IP barcode read proportion) (log2 ratio); each designed protein is fused to an ALFA-tag nanobody in HEK293 cells to bring the named protein to FLAG-tagged glucokinase (GCK); Myc marks an untargeted standard; higher = target protein stabilised (more abundant)
Settings: target protein: 3xFLAG-MCP-GCK-ALFA reporter; HEK293 landing pad (RPLP)
Procedure, shortened: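 HEK293 landing-pad cells received a recombined binder library fused to the ALFA nanobody and were induced with 2 μg mL^−1 doxycycline, then transfected with a plasmid encoding a FLAG-tagged target and a Myc-tagged standard. Lysates were collected after 48 h for anti-FLAG and anti-Myc immunoprecipitation, and the circular RNA barcodes were reverse transcribed, amplified and sequenced. Target abundance for each binder is the median log2 ratio of FLAG to Myc barcode read proportions. Barcodes had to reach a proportion of at least 10^−7 in both replicates, each binder needed at least 3 barcodes per replicate, a pseudocount of 10^−6 was applied, and the two replicates were pooled.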
For B1, the “median log2 fold change” value was -0.515.
B2 was tested, and the “median log2 fold change” value was 0.19.
With B3 the “median log2 fold change” value was -0.0204.
In the case of B4, the “median log2 fold change” value is reported as 0.082.
For B5, the “median log2 fold change” value was 0.102.
In the case of B6, the “median log2 fold change” value is reported as -0.16.
B7 was tested, and the “median log2 fold change” value was -0.0926.
B8 was tested, and the “median log2 fold change” value was -0.756.
For B9, the “median log2 fold change” value was -0.0522.
With B10 the “median log2 fold change” value was 0.177.
B11 was tested, and the “median log2 fold change” value was -0.397.
For B12, the “median log2 fold change” value was 0.127.
With B13 the “median log2 fold change” value was -0.149.
In the case of B14, the “median log2 fold change” value is reported as -0.0935.
In the case of B15, the “median log2 fold change” value is reported as 0.0652.
For B16, the “median log2 fold change” value was 0.0224.
With B17 the “median log2 fold change” value was 0.0957.
With B18 the “median log2 fold change” value was -0.243.
With B19 the “median log2 fold change” value was -0.352.
B20 was tested, and the “median log2 fold change” value was 0.186.
B21 was tested, and the “median log2 fold change” value was 0.125.
For B22, the “median log2 fold change” value was -0.0762.
B23 was tested, and the “median log2 fold change” value was 0.0634.
B24 was tested, and the “median log2 fold change” value was -0.0394.
B25 was tested, and the “median log2 fold change” value was -0.0616.
In the case of B26, the “median log2 fold change” value is reported as 0.0614.
In the case of B27, the “median log2 fold change” value is reported as 0.375.
For B28, the “median log2 fold change” value was 0.16.
In the case of B29, the “median log2 fold change” value is reported as -0.105.
In the case of B30, the “median log2 fold change” value is reported as 0.104.
In the case of B31, the “median log2 fold change” value is reported as -0.191.
B32 was tested, and the “median log2 fold change” value was -0.358.

Source: the supplement of paper PMC12632987
